# Laboratory results: ChEMBL document CHEMBL1201862, “PubChem BioAssay data set” (2004)
# The campaign covered roughly 400,000 compounds. About 1,900 (0.47%) were called active. Another 14% or so got no clear call; they are omitted. This is one part of a sample in which actives are shown more often than they occur. The rule behind the calls is not given here.
# Biological target: Ataxin-2 (Homo sapiens) (UniProt Q99700)
# Assay: qHTS for Inhibitors of ATXN expression.
# Assay type: functional
# Chain of Ataxin-2 (Homo sapiens) (Q99700 whole entry): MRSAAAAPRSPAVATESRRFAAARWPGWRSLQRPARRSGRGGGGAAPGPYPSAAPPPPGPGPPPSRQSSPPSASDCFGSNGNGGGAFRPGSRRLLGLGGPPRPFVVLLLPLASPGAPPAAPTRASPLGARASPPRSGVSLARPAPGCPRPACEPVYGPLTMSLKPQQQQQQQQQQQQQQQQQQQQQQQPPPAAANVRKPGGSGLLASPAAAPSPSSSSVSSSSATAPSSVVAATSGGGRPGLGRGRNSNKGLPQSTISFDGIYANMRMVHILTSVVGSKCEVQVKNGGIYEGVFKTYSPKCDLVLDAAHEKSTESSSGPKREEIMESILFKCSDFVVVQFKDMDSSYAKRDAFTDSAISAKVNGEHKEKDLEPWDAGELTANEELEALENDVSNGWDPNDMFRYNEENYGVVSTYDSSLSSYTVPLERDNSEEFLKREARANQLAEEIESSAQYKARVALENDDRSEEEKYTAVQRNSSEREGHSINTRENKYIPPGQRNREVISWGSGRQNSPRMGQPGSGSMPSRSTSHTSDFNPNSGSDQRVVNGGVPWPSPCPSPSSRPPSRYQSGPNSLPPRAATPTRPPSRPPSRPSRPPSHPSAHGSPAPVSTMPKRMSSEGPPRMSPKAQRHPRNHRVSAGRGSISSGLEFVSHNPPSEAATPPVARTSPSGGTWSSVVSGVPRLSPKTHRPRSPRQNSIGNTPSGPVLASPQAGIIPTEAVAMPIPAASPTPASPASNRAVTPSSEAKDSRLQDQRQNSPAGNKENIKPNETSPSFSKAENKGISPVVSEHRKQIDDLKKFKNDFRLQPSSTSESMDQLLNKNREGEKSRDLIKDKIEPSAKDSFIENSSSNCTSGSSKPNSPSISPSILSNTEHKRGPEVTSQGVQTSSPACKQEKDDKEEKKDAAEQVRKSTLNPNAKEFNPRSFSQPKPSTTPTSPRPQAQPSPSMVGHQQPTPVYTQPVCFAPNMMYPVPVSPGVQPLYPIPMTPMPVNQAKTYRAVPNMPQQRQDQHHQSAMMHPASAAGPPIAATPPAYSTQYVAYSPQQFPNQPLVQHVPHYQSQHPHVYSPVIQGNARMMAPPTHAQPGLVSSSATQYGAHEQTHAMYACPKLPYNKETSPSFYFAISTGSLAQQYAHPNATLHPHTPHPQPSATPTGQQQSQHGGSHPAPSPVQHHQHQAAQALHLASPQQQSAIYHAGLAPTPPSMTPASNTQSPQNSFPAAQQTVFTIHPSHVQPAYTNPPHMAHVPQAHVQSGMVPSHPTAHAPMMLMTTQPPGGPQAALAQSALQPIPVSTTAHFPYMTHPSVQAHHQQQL
row,Structure (SMILES),Potency
1,COCCCNC(=O)c1c(N)n(Cc2ccco2)c2nc3ccccc3nc12,inactive
2,Cc1c(CC(=O)N2C[C@H]3C[C@@H](C2)c2cccc(=O)n2C3)c(=O)oc2cc(O)c(Cl)cc12,inactive
3,CCOP(=O)(OCC)c1nc(-c2ccc(F)cc2)oc1NCc1ccccc1,inactive
4,COc1ccc(N2C(=O)NC(=O)/C(=C(/C)NCCc3c[nH]c4ccccc34)C2=O)cc1,inactive
5,Cc1cccc(C)c1-n1nnnc1C(C1CC1)N1CCC2(CC1)C(=O)NCN2c1ccccc1 (stereo not given),39.8 µM (active)
6,O=c1c2ccccc2nc(/C=C/c2ccc(O)c(O)c2)n1-c1ccccc1,inactive
7,Nc1ccc2ccc3cccc[n+]3c2c1,inactive
8,N=C(N)N/N=C/c1ccc(N(c2ccccc2)c2ccccc2)cc1,inactive
9,C=CCn1c(=O)/c(=C\c2ccccn2)s/c1=C(/C#N)C(=O)NCC1CCCO1 (stereo not given),inactive
10,CSCCC(c1nnnn1C1CCCCC1)N1CCC2(CC1)C(=O)NCN2c1ccccc1 (stereo not given),39.8 µM (active)
11,COc1ccccc1OCCCn1cc(C=O)c2ccccc21,inactive
12,CC(C)(C)n1nnnc1C(c1cccc2ccccc12)N1CCC2(CC1)C(=O)NCN2c1ccccc1 (stereo not given),39.8 µM (active)
13,CN1/C(=C\C=C2C(=O)NC(=S)NC2=O)C(C)(C)c2ccccc21,35.5 µM (active)
14,Fc1ccc(C2=CCN(C(c3cccs3)c3nnnn3CCc3ccccc3)CC2)cc1 (stereo not given),39.8 µM (active)
15,COP(=O)(OC)c1nc(-c2cccc3ccccc23)oc1NCCc1ccccc1,inactive
16,Cc1ccc(C[n+]2c(-c3ccc(C)cc3)cc(-c3ccc(C)cc3)cc2-c2ccc(C)cc2)cc1,12.6 µM (active)
17,O=C(c1cccn2c(=O)c3cc(Br)ccc3nc12)N1CCC2(CC1)OCCO2,inactive
18,O=c1[nH]c2ccccc2n1C1CCN(CCCC(c2ccc(F)cc2)c2ccc(F)cc2)CC1,31.6 µM (active)
19,O=C1NC(=S)N(c2ccc(F)cc2)C(=O)/C1=C\c1ccoc1,inactive
20,COCCNC(=O)c1c(N)n(CCC(C)C)c2nc3ccccc3nc12,inactive
21,CCCCn1nnnc1C(c1cccc(OC)c1OC)N1CCC2(CC1)C(=O)NCN2c1ccccc1 (stereo not given),39.8 µM (active)
22,CC(C)OCC(O)CN1CC2C[C@@H](C1)Cn1c2cccc1=O (stereo not given in full),inactive
23,CCOC(=O)[C@]12Cc3ccccc3[C@H]1N(C(C)C)C(=O)c1ccccc12,22.4 µM (active)
24,O=C(Cc1cc(=O)oc2cc(O)ccc12)NN=Cc1ccc(N(CCCl)CCCl)cc1,inactive

row,Structure (SMILES),Potency
1,CCOCCSc1nc2c(c(-c3cccs3)c1C#N)CC/C2=C/c1cccs1,inactive
2,CC(C)(C)n1nnnc1C(c1cc2ccccc2o1)N1CCC2(CC1)C(=O)NCN2c1ccccc1 (stereo not given),39.8 µM (active)
3,COCCCn1c(N)c(C(=O)NCc2ccco2)c2nc3ccccc3nc21,inactive
4,O=c1ccc2cc(O[C@@H]3O[C@H](CO)[C@@H](O)[C@H](O)[C@H]3O)c(O)cc2o1,inactive
5,COc1ccc(Br)cc1CNCCc1ccc2c(c1)OCO2,inactive
6,O=c1c2ccccc2nc(/C=C/c2ccc(O)cc2)n1-c1ccc(O)cc1,inactive
7,O=[N+]([O-])c1ccc(N2CCOCC2)c2c1no[n+]2[O-],3.98 µM (active)
8,O=C(NCCc1ccccc1)[C@@H]1CC=C[C@@H]2CCN(Cc3ccc(Cl)c(Cl)c3)C(=O)[C@@H]21,25.1 µM (active)
9,CCOc1ccc2nc(NN=C3C(=O)NC(=S)NC3=O)sc2c1,15 µM (active)
10,O=C1NC(=O)C(=Cc2ccc(-c3ccccc3[N+](=O)[O-])o2)C(=O)N1,inactive
11,COc1ccc2c(c1)NP(=S)(Oc1ccccc1)N2 (stereo not given),inactive
12,C[n+]1c2cc(N)ccc2cc2ccc(N)cc21,inactive
13,CCC(=O)N1N=C2C3CCN(CC3)C2C1c1ccc(C)cc1 (stereo not given),inactive
14,COc1cc(/C=C/c2nc3ccccc3c(=O)n2-c2ccccc2O)ccc1O,inactive
15,Oc1nc2ccccc2n1C1CCN(C(c2cc3ccccc3o2)c2nnnn2Cc2ccccc2)CC1 (stereo not given),10 µM (active)
16,CC[N+](C)(CC)CCC[n+]1c(-c2ccccc2)c2cc(N)ccc2c2ccc(N)cc21,11.2 µM (active)
17,O=c1ccc2cc(OC3O[C@H](CO)[C@@H](O)[C@H](O)[C@H]3O)c(O)cc2o1 (stereo not given in full),inactive
18,CC(=O)C12CC(C)=C(C)CC1CC1C3CCC4=CC(=O)CCC4(C)C3CCC12C (stereo not given),inactive
19,CC(=O)O[C@H]1CCC2C3CCC4=CC(=O)CCC4=C3C=C[C@@]21C (stereo not given in full),inactive
20,CCCCCCCCn1sccc1=O,25.1 µM (active)
21,CC(=O)OC(C)(C)/C=C/C(=O)C(C)(O)C1C(O)CC2(C)C3CC=C4C(CC(O)C(=O)C4(C)C)C3(C)C(=O)CC12C (stereo not given),0.189 µM (active)
22,ClCCN(CCCl)c1ccc(C=Cc2ccncn2)cc1,inactive
23,CCOc1c(Cl)cc(CNC(C)C(O)c2ccccc2)cc1OC (stereo not given),inactive
24,CCOC(=O)c1c(C)n(Cc2ccccc2)c2ccc(OCC(O)CNC(C)(C)C)cc12 (stereo not given),25.1 µM (active)

row,Structure (SMILES),Potency
1,COCCNC(=O)c1c(NC(=O)c2ccc(Br)o2)n(Cc2ccccc2)c2nc3ccccc3nc12,inactive
2,O=C(CN1C(=O)CN=C(c2ccccc2)c2ccccc21)Nc1cccc(C(F)(F)F)c1,31.6 µM (active)
3,O=C1C2(Cl)C3(Cl)C4(Cl)C(Cl)(Cl)C5(Cl)C3(Cl)C1(Cl)C5(Cl)C24Cl (stereo not given),39.8 µM (active)
4,CN(c1ccc(O)cc1)c1ccc([N+](=O)[O-])c2nonc12,20 µM (active)
5,Cc1ccccc1CN1Cc2cnnn2-c2ccccc2C1C#N (stereo not given),17.8 µM (active)
6,COc1cccc(C(c2nnnn2-c2ccc3c(c2)OCCO3)N2CCC3(CC2)C(=O)NCN3c2ccccc2)c1OC (stereo not given),39.8 µM (active)
7,NC(=O)c1cn(C2OC(CO)C(O)C2O)c2ncnc(N)c12 (stereo not given),0.316 µM (active)
8,CCCNC(=O)c1c(N)n(Cc2ccco2)c2nc3ccccc3nc12,inactive
9,Cc1cc(C)cc(N2C(=O)NC(=O)/C(=C\c3cc(C)n(C)c3C)C2=O)c1,inactive
10,C=CCNC(=O)c1c(N)n(Cc2ccco2)c2nc3ccccc3nc12,inactive
11,CCN1C(=O)C(=CNNC(=O)c2ccncc2)C(=O)N(CC)C1=S,inactive
12,CC/C(=C(\c1ccc(O)cc1)c1ccc(OCCN(C)C)cc1)c1ccccc1,39.8 µM (active)
13,COc1cccc(-c2nc3cc4c(cc3cc2CN(C(=O)c2cccs2)C2CC2)CCC4)c1OC,35.5 µM (active)
14,N#Cc1cccc(NC(=O)CSc2nc3c(cc2C#N)N2CCC3CC2)c1,inactive
15,O=C1NCN(c2ccccc2)C12CCN(C(c1ccccc1OC(F)(F)F)c1nnnn1Cc1ccccc1)CC2 (stereo not given),39.8 µM (active)
16,Oc1nc2ccccc2n1C1CCN(C(c2ccccc2)c2nnnn2-c2ccc3c(c2)OCCO3)CC1 (stereo not given),14.1 µM (active)
17,NP(=O)(Oc1ccc(Cl)cc1)Oc1ccc(Cl)cc1,inactive
18,CCCCn1c(N)c(C(=O)OCCOC)c2nc3ccccc3nc21,inactive
19,COc1ccc(-n2c(/C=C/c3ccc(O)c(OC)c3)nc3ccccc3c2=O)cc1,inactive
20,COc1cccc(C(=O)NCc2nc(-c3cccc(NC(=O)c4ccoc4C)c3)oc2C)c1OC,28.2 µM (active)
21,CC(C)CNC(=O)c1c(N)n(Cc2ccco2)c2nc3ccccc3nc12,inactive
22,CCOC(=O)[C@]12Cc3cc(OC)ccc3[C@H]1N(CCC(=O)OC)C(=O)c1cc(OC)ccc12,28.2 µM (active)
23,O=C(c1cccn2c(=O)c3cc(Cl)ccc3nc12)N1CCC2(CC1)OCCO2,inactive
24,Cc1c(C)n(O)c2ccc3nonc3c12,inactive

row,Structure (SMILES),Potency
1,CCC(C)NC(=O)c1c(N)n(CCCOC)c2nc3ccccc3nc12 (stereo not given),inactive
2,COCCNC(=O)c1c(N)n(Cc2ccco2)c2nc3ccccc3nc12,inactive
3,CN1C(=O)C(=CNCCN2CCOCC2)C(=O)N(C)C1=S,inactive
4,Brc1cccc(CNCCc2ccc3c(c2)OCO3)c1,inactive
5,CCN1C(=O)/C(=C/NNC(=O)c2ccncc2)C(=O)NC1=S,inactive
6,CC(C)OCCCNC(=O)c1c(N)n(CC2CCCO2)c2nc3ccccc3nc12 (stereo not given),inactive
7,Oc1nc2ccccc2n1C1CCN(C(CCc2ccccc2)c2nnnn2-c2ccc3c(c2)OCCO3)CC1 (stereo not given),39.8 µM (active)
8,CCOP(=O)(OCC)c1nc(-c2cccc3ccccc23)oc1N1CCOCC1,inactive
9,Cc1cccc(OP(N)(=O)Oc2cccc(C)c2)c1,inactive
10,CCOC(=O)c1c(NS(=O)(=O)c2ccccc2)n(CCCOC)c2nc3ccccc3nc12,inactive
11,Fc1ccc(CNCCc2ccc3c(c2)OCO3)cc1,inactive
12,CN(C)c1c([N+](=O)[O-])cc(N2C(=O)C=CC2=O)cc1[N+](=O)[O-],25.1 µM (active)
13,CCn1c(=O)oc2cc(NC(=O)CCl)ccc21,37.7 µM (active)
14,Nc1c(C(=O)NCCN2CCOCC2)c2nc3ccccc3nc2n1Cc1ccco1,inactive
15,Clc1ccc(C(Cn2ccnc2)OCc2csc3c(Cl)cccc23)c(Cl)c1 (stereo not given),28.2 µM (active)
16,O=[N+]([O-])c1ccc(N(CCO)CCO)c2c1no[n+]2[O-],17.8 µM (active)
17,Cc1cccc(C)c1-n1nnnc1C(c1cccs1)N1CCC2(CC1)C(=O)NCN2c1ccccc1 (stereo not given),31.6 µM (active)
18,O=C1NC(=O)C(=CNc2cc(F)cc(F)c2)C(=O)N1,inactive
19,O=C(c1ccc(C(F)(F)F)cc1)C1CCCN(Cc2ccncc2)C1 (stereo not given),inactive
20,Oc1nc2ccccc2n1C1CCN(C(c2ccccc2OC(F)(F)F)c2nnnn2-c2ccc3c(c2)OCCO3)CC1 (stereo not given),39.8 µM (active)
21,CCC1(OC(=O)CN)C(=O)OCc2c1cc1n(c2=O)Cc2cc3ccccc3nc2-1 (stereo not given),inactive
22,COCCCn1c(N)c(C(=O)NCCC(C)C)c2nc3ccccc3nc21,inactive
23,Cc1cc(N(CCCl)CCCl)ccc1C=Cc1ccncn1,inactive
